Cruzain Triton: cruzain (T. cruzi) inhibition with detergent. purified cruzain, Z-FR-AMC fluorescence, 0.01% Triton. 200,000 tested, 0.43% active. Potency, µM, usual class: inhibitors; further: nearly all actives have a fitted effect of over 40% in size
Target sequence (P25779 123-467 limits assumed): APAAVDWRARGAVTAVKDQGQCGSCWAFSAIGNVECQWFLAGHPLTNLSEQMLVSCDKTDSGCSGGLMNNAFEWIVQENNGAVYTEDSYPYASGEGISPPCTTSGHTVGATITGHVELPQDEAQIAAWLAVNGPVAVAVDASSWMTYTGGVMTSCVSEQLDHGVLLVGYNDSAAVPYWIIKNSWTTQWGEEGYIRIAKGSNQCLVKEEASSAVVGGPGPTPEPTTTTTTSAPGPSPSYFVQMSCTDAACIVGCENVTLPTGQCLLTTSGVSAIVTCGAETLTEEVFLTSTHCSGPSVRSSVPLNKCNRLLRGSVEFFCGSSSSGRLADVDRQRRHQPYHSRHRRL
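Cruzain (1.5 nM) preincubated 15 min at RT with compound in 100 mM sodium acetate pH 5.5, 5 mM DTT, 0.01% Triton X-100. Reaction started with 2 uM Z-FR-AMC; AMC fluorescence (ex 360/em 450 nm) change over 60 s gave rate.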
Cruzain inh noDet: cruzain (T. cruzi) inhibition without detergent; purified cruzain, Z-FR-AMC fluorescence, no detergent; Potency, µM, hits mostly inhibitors; 200,000 tested, 2.3% active; AID 1476; further: nearly all actives have a fitted effect of over 40% in size
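Detergent-free condition (0.00005% Triton X-100) in acetate buffer pH 5.5 with DTT. 1.5 nM enzyme and compound were pre-mixed 15 min, then 2 uM Z-FR-AMC substrate added; reaction progress from fluorescence change between first and third reads (60 s).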
Papain inh: blocks papain protease activity, flagging nonselective cruzain hits | 410 tested, 41% active | purified papain, Z-FR-AMC fluorescence cleavage | Potency, µM, most hits filed as inhibitors | shares compounds with Cruzain Triton | AID 2161; further: nearly all actives have a fitted effect of over 35% in size
Target sequence (P00784 whole entry, looked up): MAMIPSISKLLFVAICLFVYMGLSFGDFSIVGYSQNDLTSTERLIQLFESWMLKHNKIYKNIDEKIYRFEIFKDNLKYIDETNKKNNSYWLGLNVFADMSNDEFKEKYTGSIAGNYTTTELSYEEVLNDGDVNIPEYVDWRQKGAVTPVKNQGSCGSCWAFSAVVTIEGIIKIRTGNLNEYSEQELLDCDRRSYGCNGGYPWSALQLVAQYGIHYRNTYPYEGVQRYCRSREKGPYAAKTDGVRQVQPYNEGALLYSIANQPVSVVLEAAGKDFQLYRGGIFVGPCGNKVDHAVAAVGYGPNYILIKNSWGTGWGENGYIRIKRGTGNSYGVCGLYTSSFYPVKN
Of the large screens only hits and unclear results are named; the others gave an inactive call (follow-up assays come after a bar, where shown); ! = not confirmed by another sample. Hits are enriched below; roughly 2.4% of the tested compounds scored in any of these assays. The call rests on the fitted dose curve; in most records, active means well fitted curve in the direction sought with a large enough effect; inconclusive means small, poorly fitted or top-dose-only effect, or another doubt; inactive means no such curve, though single readings can be large; an effect the other way counts as inactive or inconclusive.

Cc1cccc(CC2S/C(=N/c3ccccn3)NC2=O)c1 (stereo not given)	none
CSCC[C@H](NC(=O)COc1ccc(Cl)cc1Cl)c1nc2ccccc2[nH]1	Cruzain Triton 6.3µM | Papain inh inactive
COc1ccccc1-c1nn2c(-c3cc(-c4ccccc4)n[nH]3)nnc2s1	none (no result: Cruzain Triton, Cruzain inh noDet) | Papain inh 35µM
Cc1ccc2cc(CN(Cc3ccco3)Cc3nnnn3Cc3ccco3)c(=O)[nH]c2c1	none (no result: Cruzain Triton, Cruzain inh noDet) | Papain inh inactive
Cc1cc(C)c2nc(NNC(=O)c3cc(-c4cccs4)nc4ccccc34)sc2c1	Cruzain inh noDet inconclusive
COc1ccc2[nH]c(=O)c(CN(Cc3nnnn3Cc3ccco3)C3CCCCC3)cc2c1	Cruzain Triton 7.1µM, Cruzain inh noDet 7.9µM | Papain inh inactive
N#Cc1nc(Nc2ccc(F)cc2)nc(NC2CCCC2)n1	none (no result: Cruzain Triton, Cruzain inh noDet) | Papain inh 0.447µM
Cc1cc(C)cc(OCCn2c(CCNC(=O)C3CCCCC3)nc3ccccc32)c1	Cruzain Triton 1.8µM | Papain inh inactive
COc1cc2c(cc1OC)[C@@]13CCN4C=C5CCO[C@H]6CC(=O)N2[C@@H]1C6[C@H]5C[C@H]43 (stereo not given in full)	none
CN(C)C[C@H]1CCC2=C(C1=O)C(c1ccc(Cl)c(Cl)c1)C1=C(CC[C@H](CN(C)C)C1=O)O2	none
CCc1ccc(-c2nn[nH]n2)cc1	none
Cc1cc(=O)oc2cc(OCC(=O)N3CCOCC3)ccc12	Cruzain Triton 8.9µM | Papain inh 14µM
O=C(Nc1ccc(Cl)c(S(=O)(=O)Nc2ccccc2Cl)c1)c1cccs1	none
Cc1ccc(S(=O)(=O)N[C@@H](Cc2ccccc2)C(=O)CCl)cc1	Cruzain Triton 7.1µM, Cruzain inh noDet 3.2µM | Papain inh 16µM!
COc1ccc(NC(=O)C2=C(C)Nc3nc(CCCO)nn3C2c2ccc(O)cc2)cc1 (stereo not given)	none
N#Cc1nc(Nc2cccc3ccccc23)nc(NC2CCCC2)n1	none (no result: Cruzain Triton, Cruzain inh noDet) | Papain inh 4.47µM
CCN(CC)c1nc(C#N)nc(N(CC)CC)n1	Cruzain Triton 13µM, Cruzain inh noDet 16µM | Papain inh 5µM
COc1ccc(/C=C/C(=O)Nc2ccc(OC)cc2[N+](=O)[O-])cc1	none
CC(=O)N1CCc2c(sc3c2c(=O)n(Cc2ccccc2)c(=O)n3Cc2ccccc2Cl)C1	Cruzain inh noDet inconclusive
Cc1ccc2[nH]c(=O)c(CN(Cc3ccccc3)Cc3nnnn3C3CCCC3)cc2c1	none
CCC(C)NC(=O)Cn1c(=O)n(-c2ccc(C)c(C)c2)c(=O)c2c3c(sc21)CCCCC3 (stereo not given)	none
O=C(NN1CCOCC1)c1cc(-c2cccs2)nc2ccccc12	none
CC(=O)OCN(C#N)c1nc(N(C)C)nc(N(C)C)n1	none
Cc1cccc2cc(CN(Cc3ccccc3)Cc3nnnn3Cc3ccccc3)c(=O)[nH]c12	none (no result: Cruzain Triton, Cruzain inh noDet) | Papain inh inactive
CCc1ccccc1NC(=O)Cn1nnc(C(=O)Nc2ccc(OC)c(OC)c2)c1N	none
COc1cccc(-c2cc(C(F)(F)F)nc(-n3nc(C)c(Br)c3C)n2)c1	none
COc1ccccc1NS(=O)(=O)c1cc(NC(=S)NCCN2CCOCC2)ccc1N1CCOCC1	Cruzain inh noDet inconclusive
O=C(Nc1nc(-c2ccc(S(=O)(=O)N3CCCCCC3)cc2)cs1)c1cccs1	Cruzain inh noDet 3.2µM | Papain inh inactive
COc1ccc2cc3cc(C(=O)NCc4ccc5c(c4)OCO5)oc3nc2c1	none
Cc1oc2ncn(C)c(=O)c2c1C(=O)NC(C)c1ccccc1 (stereo not given)	none
O=C(Nc1sc2c(c1C(=O)NCc1ccco1)CCCC2)c1cc(=O)c2cc(Cl)ccc2o1	none
CCc1cc2c(=O)[nH]c(-c3ccncc3)nc2s1	Cruzain Triton 8.9µM, Cruzain inh noDet inconclusive | Papain inh inactive
N#Cc1nc(Nc2ccccc2)nc(NC2CCCC2)n1	none (no result: Cruzain Triton, Cruzain inh noDet) | Papain inh 0.447µM
CCc1ccc2[nH]c(=O)c(CN(Cc3ccccc3)Cc3nnnn3Cc3ccco3)cc2c1	none
COc1cc2c(cc1NC(=O)CSc1ccccc1)oc1ccccc12	none
c1ccc(-c2nnc(-c3ccccn3)nc2NC2CCCCC2)cc1	none
CCOc1nc(C#N)nc(N(c2ccccc2)c2ccccc2)n1	none (no result: Cruzain Triton, Cruzain inh noDet) | Papain inh inactive
NS(=O)(=O)c1ccc(N/C=C\C(=O)c2ccc3ccccc3c2)cc1	Cruzain Triton 8.91µM, Cruzain inh noDet 6.31µM | Papain inh inactive
COc1ccc(Cl)cc1NC(=O)c1cc(-c2ccc3c(c2)OCO3)on1	none
CC(C)(C)c1cc(Br)c(O)c(CN(Cc2cc(C(C)(C)C)cc(Br)c2O)C2CCCCC2)c1	none
Cc1ccc(S(=O)(=O)N2CCN(CC(=O)NC3CCCc4ccccc43)CC2)cc1C (stereo not given)	Cruzain inh noDet inconclusive
Cc1nnc(SCC(=O)N2CC(=O)Nc3ccccc32)n1-c1ccccc1	none
CN(C)CCCNS(=O)(=O)c1ccc(N2CCC(c3ccc(Cl)cc3)=N2)cc1	Cruzain Triton 32µM, Cruzain inh noDet inconclusive | Papain inh 28µM
O=[N+]([O-])c1ccccc1S(=O)(=O)NCC1CCC(CNCC2CCc3ccccc3C2)CC1 (stereo not given)	none | Papain inh inactive
CCOC(=O)c1ccc(NC(=O)Cc2noc3ccc(C)cc23)cc1	none
COc1ccc(-n2cc(C(=O)OCc3ccc(Cl)cc3)c3ccccc3c2=O)cc1	none
Cc1nn(-c2ccccc2)c(N2CCCC2)c1/C=N/Nc1ccc(S(=O)(=O)Nc2ccccc2)cc1[N+](=O)[O-]	Cruzain inh noDet inconclusive
COCCn1c(=O)c(-c2ccc(OC)cc2)nc2cnc(OCc3ccccc3)nc21	none
CNC(=O)c1ccc2nc(-c3ccccc3)c(-c3ccccc3)nc2c1	none (no result: Cruzain Triton, Cruzain inh noDet) | Papain inh inactive
Clc1ccccc1-c1nn2c(-c3cc(-c4ccccc4)n[nH]3)nnc2s1	none (no result: Cruzain Triton, Cruzain inh noDet) | Papain inh inactive
COc1ccc(NC(=O)CN(Cc2ccccc2)S(=O)(=O)c2ccc3nc(C)sc3c2)cc1	Cruzain inh noDet inconclusive
Cc1nc2cc(-c3ccc(Cl)cc3)nn2c(C)c1CCC(=O)N1CCN(c2ccccc2)CC1	none
Cc1ccccc1-c1nc2c(=O)n(C)c(=O)nc-2n(C)n1	none (no result: Cruzain Triton, Cruzain inh noDet) | Papain inh inactive
COc1cc2oc(=O)cc(-c3cccc(-c4ccc(C(C)=O)cc4)c3)c2c(OC)c1OC	none
Cc1ccc(S(=O)(=O)N2CCCC2C(=O)Nc2ccc(Br)cc2)cc1 (stereo not given)	none
CCOc1ccccc1NC(=O)CC1Nc2ccccc2NC1=O (stereo not given)	Cruzain inh noDet inconclusive
COc1ccccc1NC(=S)NC(=O)c1ccc(-c2ccc(Cl)cc2)o1	Cruzain inh noDet inconclusive
CCOC(=O)c1c(S(=O)(=O)N2CCN(c3cc(Cl)ccc3C)CC2)c(C)n(C)c1C	none
Cc1ccc2[nH]c(=O)c(CN(Cc3ccccc3)Cc3nnnn3Cc3ccco3)cc2c1	none (no result: Cruzain Triton, Cruzain inh noDet) | Papain inh inactive
N#Cc1nc(N2CCCCC2)nc(N2CCCCC2)n1	none (no result: Cruzain Triton, Cruzain inh noDet) | Papain inh 2.2µM
Cc1ccc(OCCCn2c(CCCNC(=O)C3CCCCC3)nc3ccccc32)cc1	none (no result: Cruzain Triton, Cruzain inh noDet) | Papain inh inactive
CC(=O)N[C@H](C(=O)O)C(C)(C)SN=O	none
CCOc1ccc(NS(=O)(=O)c2ccc3[nH]cc(C(=O)NCCc4ccccc4)c(=O)c3c2)cc1	none
CCCOc1ccc(CN(C(=O)Cc2coc3ccc(CC)cc23)C2CCS(=O)(=O)C2)cc1 (stereo not given)	Cruzain inh noDet inconclusive
Oc1ccc(Cl)cc1-c1cc(-c2ccccc2Cl)[nH]n1	Cruzain inh noDet inconclusive
O=C(CNC(=O)C1CCCCC1)OCCOc1ccccc1	none (no result: Cruzain Triton, Cruzain inh noDet) | Papain inh inactive
COc1cc(NC(=O)N2CCC3(CC2)Nc2ccccc2-n2cccc23)cc(OC)c1OC	Cruzain inh noDet inconclusive
